In PubChem BioAssay (NCI):
Compounds without any hit were thinned out: in the full panel of roughly 83,000, 20% have a hit.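 Each cell line was grown in a 96-well plate and treated with one concentration of compound for 48 hours. Values below 10 were considered active.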 A number with no mark means an inactive call. Activity calls are given as the source filed them.

Key:
Test in all cases: NCI-60 one-dose screen, 48 h (100 = growth as untreated, 0 = no growth, -100 = all killed)
Conditions in all cases: 10 µM unless noted
HCT-15 colon = test system: HCT-15 colon
HT29 colon = test system: HT29 colon
SNB-75 CNS = test system: SNB-75 CNS
SNB-19 CNS = test system: SNB-19 CNS
U251 CNS = test system: U251 CNS
PC-3 prostate = test system: PC-3 prostate
LOX IMVI melanoma = test system: LOX IMVI melanoma
SK-MEL-28 melanoma = test system: SK-MEL-28 melanoma
SK-MEL-2 melanoma = test system: SK-MEL-2 melanoma
UO-31 renal = test system: UO-31 renal
ACHN renal = test system: ACHN renal
CAKI-1 renal = test system: CAKI-1 renal
A498 renal = test system: A498 renal
CCRF-CEM leukemia = test system: CCRF-CEM leukemia
EKVX NSCLC = test system: EKVX NSCLC
SN12C renal = test system: SN12C renal
TK-10 renal = test system: TK-10 renal
HL-60(TB) leukemia = test system: HL-60(TB) leukemia
UACC-62 melanoma = test system: UACC-62 melanoma
SK-MEL-5 melanoma = test system: SK-MEL-5 melanoma

| SMILES | growth (HCT-15 colon) | growth (HT29 colon) | growth (SNB-75 CNS) | growth (SNB-19 CNS) | growth (U251 CNS) | growth (PC-3 prostate) | growth (LOX IMVI melanoma) | growth (SK-MEL-28 melanoma) | growth (SK-MEL-2 melanoma) | growth (UO-31 renal) | growth (ACHN renal) | growth (CAKI-1 renal) | growth (A498 renal) | growth (CCRF-CEM leukemia) | growth (EKVX NSCLC) | growth (SN12C renal) | growth (TK-10 renal) | growth (HL-60(TB) leukemia) | growth (UACC-62 melanoma) | growth (SK-MEL-5 melanoma) [%] |
| --- | --- | --- | --- | --- | --- | --- | --- | --- | --- | --- | --- | --- | --- | --- | --- | --- | --- | --- | --- | --- |
| CCCCOC(N)=O | 101% | 107% | 88.6% | 98% | 106% | 108% | 104% | 112% | 113% | 89.1% | 111% | 103% | 125% | 102% | – | – | – | – | – | – |
| O=C/C=C/c1ccco1 | 106% | 95.1% | 80.5% | 106% | 95.1% | 83.7% | 98.2% | 114% | 108% | 88.9% | 109% | 95.6% | 96.9% | 100% | 100% | 101% | 97.7% | 88.2% | – | – |
| CC12CCC3C4CCC(=O)C=C4CCC3C1CC1CC(=O)OC12 (centres undefined) | 112% | 90.9% | 92.3% | 94.6% | 97.1% | 87.1% | 90.7% | 108% | 104% | 85.5% | 103% | 102% | 98.9% | 102% | 110% | 93.8% | 89.8% | 105% | 97.2% | – |
| Oc1cc(Cl)ccc1Oc1ccc(Cl)cc1Cl | 14.4% | 87.4% | 48.3% | 23.7% | 8.21% (active) | 39% | 11.5% | 46.8% | 16.6% | -0.646% (active) | 7.4% (active) | 90.5% | 103% | 24.8% | 42.7% | 10.9% | 102% | – | 24.4% | – |
| COc1ccc(C(C#N)C(C)=O)cc1 (centres undefined) | 95% | 88.7% | 82.1% | 105% | 106% | 103% | 98.1% | 115% | 103% | 90.4% | 99.8% | 95.3% | 96.8% | 98.6% | 108% | 102% | 96.8% | 110% | 97.6% | – |
| C[N+]12CCC34C5=CC(=O)C(=O)C=C5[N+]5(C)C(=O)CC6OCC=C(C1)C(CC32)C6C45 (centres undefined) | 103% | 104% | 109% | 104% | 104% | 106% | 118% | 108% | 120% | 96.7% | 101% | 116% | 126% | 102% | – | – | 116% | 84.2% | – | – |
| NC1CN2CCC1CC2 (centres undefined) | 99.3% | 99.8% | 73.9% | 101% | 103% | 90.7% | 97.2% | 100% | 100% | 80.3% | – | 86.7% | 97.8% | 93% | 96.5% | 108% | – | – | 90.4% | – |
| COc1cc(/C=C\[N+](=O)[O-])ccc1OCc1ccccc1 | -11.7% (active) | 4.62% (active) | 79.2% | 36.5% | 5.01% (active) | 23% | -83.3% (active) | 18.5% | 89.5% | 30.2% | 46.4% | 73.7% | 71.1% | 14.5% | 91.5% | 56.6% | 66.3% | 3.4% (active) | 30.5% | – |
| C[Se]/C=C1/C(=O)N(c2c(Cl)cccc2Cl)c2ccccc21 | 45.7% | 7.79% (active) | -30.8% (active) | 32.6% | 25.1% | 31.3% | 17.7% | 8.1% (active) | 51.1% | -96.5% (active) | 30.1% | 2.44% (active) | 11.5% | 10.2% | 24% | -35.7% (active) | 11.6% | -39.7% (active) | 27.8% | – |
| C/C=C(/C)C(=O)O[C@H]1CC[C@@]2(C)[C@@H]3CC[C@H]4[C@]5(O)C[C@H](O)[C@@]6(O)[C@@H](CN7C[C@@H](C)CC[C@H]7[C@@]6(C)O)[C@]5(O)C[C@@]42O[C@@]13O | 98.4% | 92.4% | 79.9% | 112% | 103% | – | 104% | 124% | 0.648% (active) | 81% | 113% | 103% | 127% | 106% | 107% | 115% | 125% | 128% | 127% | 102 |
| C/C(=C(\c1ccc(OCCN2CCOCC2)cc1)c1ccc(OC(=O)Cc2ccccc2)cc1)c1ccc(Cl)cc1 | 91.4% | 77.1% | 95.7% | 96.3% | 99.2% | 68.2% | 98.6% | 103% | 81.5% | 85.5% | 112% | 78.7% | 96.8% | 84.9% | 95.4% | 91.2% | 90.8% | 82.9% | 85.4% | – |
| CC[PH+](CC)CC.O=COC1OC([S-])C(OC=O)C(OC=O)C1OC=O.[Au+] (centres undefined) | -74.9% (active) | -54% (active) | -24.2% (active) | -99.1% (active) | -99.5% (active) | -7.17% (active) | -89.4% (active) | -92.1% (active) | -72.5% (active) | -91.2% (active) | -99.7% (active) | -92.8% (active) | -82.2% (active) | -11.4% (active) | -41.2% (active) | -90.9% (active) | -97.7% (active) | – | -99% (active) | – |
| CC[C@H](C)[C@H](NC(=O)[C@H]1CCCCN1C)C(=O)N(C)[C@H](C[C@@H](OC(C)=O)c1nc(C(=O)NC23C4C5C2C2C3C4C52C(=O)OC)cs1)C(C)C (some centres undefined) | 9.18% (active) | -5.46% (active) | 22.9% | 28.1% | 10.8% | 23.5% | 7.09% (active) | 59.1% | 39.7% | 33.4% | – | 28.9% | 3.94% (active) | 6.99% (active) | 36.2% | 32.5% | – | -32.8% (active) | 43.8% | – |
| CC(=O)Cc1ccc2c(c1)OCO2 | 113% | 98.6% | 117% | 98.8% | 103% | 106% | 100% | 130% | 112% | 102% | – | 96.9% | 116% | 108% | 109% | 101% | 110% | – | 103% | – |
| CCN(CC)CCn1c(=O)n(C)c2ccccc21 | 114% | 112% | 97% | 113% | 96.3% | 96.8% | 98.4% | 114% | 109% | 92.5% | 114% | 102% | 104% | 103% | 114% | – | 111% | 107% | 109% | – |
| C[C@]12CC[C@@H](OC(=O)N(CCCl)N=O)C[C@@H]1CC[C@@H]1[C@@H]2CC[C@]2(C)C(=O)CC[C@@H]12 | 72.8% | 57.9% | 63.4% | 37.5% | 34.5% | 45.6% | 46.4% | 99.4% | 37.8% | 49.9% | 21.7% | 20.7% | -10.1% (active) | 26.6% | 59.8% | 43% | – | -21.8% (active) | 30.4% | – |
